# Laboratory results as given in PubChem BioAssay.
# Unmarked numbers belong to inactive results. This is one part of the list. Calls of active or inactive are those of the source.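 Rule for the calls, unless noted: active = inhibition above a limit from the primary screen, the mean over all compounds plus 3 SD (cut at about 19% in these data); inactive = the rest.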
# Assays:
# [1] = KLF5 expression inhibitors, confirmation, DLD-1 cells, luminescence (AID 1834;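 active = inhibition above a set limit taken from the earlier primary screen, cut at about 63% in these data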;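 note: 0% = DMSO wells and 100% = LY294002 at 200 µM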); conditions: DLD-1 KLF5 promoter firefly luciferase reporter, at 4 µM, hits give high values
# [2] = cytotoxicity in rat IEC-6 cells, cytotoxicity control for KLF5 inhibitor project, cell-based, luminescence, triplicate (AID 1905; in the data active = inhibition above about 23%;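 note: cells exposed to compounds for 48 hours before viability read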); conditions: IEC-6 rat intestinal cells, viability luminescence; at 4 µM; hits give high values
# [3] = compounds interfering with TAMRA-BSA probe, counter-screen for TCR-CD3 interaction inhibitor project, biochemical, fluorescence, TAMRA-labeled BSA (AID 652035; in the data active = inhibition above about 23%;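 note: 0% = buffer low control and 100% = reference high control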); conditions: TAMRA-labeled BSA probe fluorescence counterscreen; at 9.4 µM; hits give high values
# [4] = system: T-cell receptor (TCR)-CD3 interaction, human; experiment: TCR-CD3 interaction inhibitors, retest, confirmation, biochemical, fluorescence, TAMRA-labeled TCR probe (AID 652036; in the data active = inhibition above about 19%); conditions: TAMRA-labeled TCR probe fluorescence binding assay; at 9.4 µM; hits give high values
# [5] = system: Fam108b (Abhd17b) serine hydrolase [Mus musculus]; experiment: mouse Fam108b serine hydrolase inhibitors, confirmation, counter-screen for RBBP9 inhibitor project, biochemical, fluorescence polarization, triplicate (AID 1978); conditions: recombinant Fam108b, FP-Rh probe fluorescence polarization; at 9.51 µM; hits give high values;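 note: 0% = median of active Fam108b wells and 100% = catalytically dead S170A mutant; inhibitors free the probe so polarization falls as inhibition rises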
# [6] = biological target: Bcl-2-like protein 1 (Homo sapiens) (UniProt Q07817); experiment: Bcl-xL inhibitors blocking Bim BH3 binding, confirmation, counter-screen for MCL1 inhibitor project, biochemical, fluorescence polarization (AID 2166;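 active = inhibition above a cutoff equal to the mean inhibition of all tested compounds plus 3 SD, cut at about 30% in these data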); conditions: GST-Bcl-xL / FITC-Bim BH3 peptide FP binding; at 10.9 µM; hits give high values
# [7] = biological target: Induced myeloid leukemia cell differentiation protein Mcl-1 (Homo sapiens) (UniProt Q07820); experiment: inhibitors of MCL1 binding to BIM-BH3, confirmation, biochemical, fluorescence polarization, triplicate (AID 2168;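 active = inhibition above the average of all tested compounds plus 3 SD, cut at about 40% in these data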;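 note: 0% = DMSO wells and 100% = unlabeled Bim-BH3 control peptide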); conditions: GST-MCL1 / FITC-Bim-BH3 fluorescence polarization; at 10.9 µM; hits give high values
# [8] = biological target: Protein phosphatase methylesterase 1 (Homo sapiens) (UniProt Q9Y570); experiment: PME-1 inhibitor activity retest, confirmation, biochemical, fluorescence polarization, FP-Rh probe, triplicate (AID 2171;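 active = inhibition above the hit cutoff set in the earlier primary screen, cut at about 27% in these data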;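 note: 0% = enzyme with DMSO and 100% = wells lacking PME-1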); conditions: recombinant PME-1, FP-Rh probe fluorescence polarization; at 5.9 µM; hits give high values
# [9] = biological target: Toll-like receptor 9 (Homo sapiens) (UniProt Q9NR96); experiment: TLR9-MyD88 association inhibitors, retest, confirmation, cell-based, CHO, BLA complementation, fluorescence, triplicate (AID 540250;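 active = mean inhibition across three repeats above about 21% taken from the earlier screen, limit read from the data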;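 note: blue over green emission ratio reports constitutive TLR9 MyD88 association via BLA complementation; 0% = DMSO vehicle wells and 100% = clavulanate BLA inhibitor wells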); conditions: CCF4 FRET ratio, at 4.98 µM, hits give high values
# [10] = beta-lactamase reporter inhibitors in CHO cells, artefact control for TLR9-MyD88 binding inhibitor project, cell-based, fluorescence (AID 540251;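 active = mean inhibition above a 50% cutoff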;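 note: counterscreen of TLR9-MyD88 hits on CMV-driven BLA in CHO-K1 cells; 0% = DMSO alone and 100% = clavulanate blocking BLA; higher means less blue over green ratio so more BLA blockade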); conditions: CHO-BLA cells, CCF4 FRET ratio, at 4.98 µM, hits give high values
# [11] = CHO cell viability loss – luminescence, single concentration, cytotoxicity control for TLR9-MyD88 binding inhibitor project (AID 588336; in the data active = inhibition above about 11%); conditions: TLR9-MyD88 CHO cells cytotoxicity, at 4.98 µM, hits give high values
# [12] = biological target: Glutathione S-transferase omega-1 (Homo sapiens) (UniProt P78417); experiment: GSTO1 inhibitor hit confirmation, counter-screen for RBBP9 inhibitor project, biochemical, fluorescence polarization, triplicate (AID 2176;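 active = inhibition above the primary screen's cutoff, its mean inhibition plus 3 SD, cut at about 35% in these data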;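 note: loss of polarization as inhibitors block binding of rhodamine sulfonate ester activity probe; 0% = GSTO1 with DMSO and 100% = wells lacking GSTO1 enzyme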); conditions: recombinant GSTO1, probe fluorescence polarization; at 5.96 µM; hits give high values
# [13] = biological target: Photoreceptor-specific nuclear receptor (Homo sapiens) (UniProt Q9Y5X4); experiment: NR2E3 agonists, confirmation, biochemical, TR-FRET (AID 2379; in the data active = activation above about 20%); conditions: cell-free NR2E3 corepressor release, 5 h, at 3.98 µM, hits give high values
# [14] = biological target: Platelet-activating factor acetylhydrolase (Homo sapiens) (UniProt Q13093); experiment: pPAFAH (PLA2G7) enzyme inhibitors, confirmation, biochemical, fluorescence polarization, human (AID 463230;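 active = mean inhibition of the triplicate above the hit cutoff set for the earlier primary screen, cut at about 25% in these data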;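 note: 0% = enzyme with DMSO and 100% = wells lacking pPAFAH enzyme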); conditions: recombinant pPAFAH, FP-Rh probe fluorescence polarization; at 3.39 µM; hits give high values
# [15] = biological target: Protein-arginine deiminase type-4 (Homo sapiens) (UniProt Q9UM07); experiment: human PAD4 inhibitors, confirmation, biochemical, fluorescence polarization (AID 488796;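 active = mean inhibition across replicates above the hit cutoff set by the earlier primary screen, cut at about 15% in these data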;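 note: inhibitors block active-site labeling by the probe so polarization falls; 0% = PAD4 with probe and DMSO and 100% = probe without PAD4 enzyme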); conditions: recombinant PAD4, RCA probe fluorescence polarization; at 6.36 µM; hits give high values
# [16] = biological target: Peroxisome proliferator-activated receptor gamma (Homo sapiens) + Nuclear receptor corepressor 2 (Homo sapiens) (UniProt P37231+Q9Y618); experiment: agonists of PPARg-NCOR2 corepressor interaction, counter-screen for NR2E3 agonist project, biochemical, TR-FRET (AID 504787; in the data active = inhibition above about 20%;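 note: 0% = DMSO vehicle and 100% = wells without protein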); conditions: TR-FRET PPARg-NCOR2 coregulator interaction, at 3.98 µM, hits give high values
# [17] = biological target: Oxysterols receptor LXR-beta (Homo sapiens) (UniProt P55055); experiment: LXR agonists, Gal4 luciferase reporter, confirmation, counter-screen for hcDAF-12 agonist project, cell-based, luminescence, HEK293, H. contortus campaign (AID 743027;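 active = mean percent activation of the reporter above a cutoff set as the average over tested compounds plus their standard deviation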); conditions: HEK293 Gal4-LXR tk-luc reporter, 24 h, at 6.8 µM, hits give high values, normalized: DMSO 0%, positive control 100%
# [18] = system: Nuclear hormone receptor DAF-12 (Haemonchus contortus); experiment: H. contortus DAF-12 receptor agonists, confirmation, cell-based, luminescence, HEK293, lit1-tk-luc, triplicate (AID 743032;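 active = mean activation across triplicate tests above the threshold derived from the earlier primary screen, cut at about 5.5% in these data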;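 note: 0% = DMSO only wells and 100% = 3 µM Δ7-dafachronic acid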); conditions: HEK293 hcDAF-12 lit1-tk-luc reporter, at 6.8 µM, hits give high values, % of Δ7-dafachronic acid response
# [19] = biological target: (Lyso)-N-acylphosphatidylethanolamine lipase (Mus musculus) (UniProt Q8VD66); experiment: ABHD4 inhibitors, retest, confirmation, biochemical, fluorescence polarization, mouse (AID 720658;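 active = mean inhibition across replicates above the hit cutoff set in the primary screen, cut at about 30% in these data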;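 note: 0% = wild-type ABHD4 with DMSO and 100% = catalytically dead S159A mutant with DMSO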); conditions: purified mABHD4, FP-Rh probe fluorescence polarization; at 8.92 µM; hits give high values
# [20] = biological target: Serine protease HTRA1 (Homo sapiens) (UniProt Q92743); experiment: HTRA1 protease inhibitors, retest, confirmation, biochemical, fluorescence polarization (AID 540248;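 active = mean inhibition over three repeats above a set limit taken from the earlier primary screen, cut at about 37% in these data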;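 note: 0% = HTRA1 with DMSO and 100% = wells lacking HTRA1; inhibitors block probe binding so polarization drops and inhibition rises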); conditions: recombinant HTRA1, FP-rhodamine activity-based probe, at 5.96 µM, hits give high values
# [21] = biological target: Nuclear receptor coactivator 3 (Homo sapiens) (UniProt Q9Y6Q9); experiment: SRC3 coactivator transcriptional activity inhibitors, confirmation, cell-based, luminescence, quadruplicate (AID 588792;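 active = mean inhibition over 43.08%, the solvent-only control mean plus 3 SD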;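 note: 0% = DMSO treated cells and 100% = gossypol at 36 µM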); conditions: HEK293 GAL4-SRC3 luciferase reporter, at 3.6 µM, hits give high values
# [22] = system: transactivating tegument protein VP16 (Human herpesvirus 1), Gal4-VP16 luciferase reporter; experiment: VP16 transactivation inhibitors, counter-screen for SRC3 inhibitor project, cell-based, luminescence, high throughput (AID 588794; in the data active = inhibition above about 30%); conditions: mammalian cells, VP16-driven luciferase reporter luminescence; at 3.6 µM; hits give high values
# [23] = biological target: Nuclear receptor coactivator 1 (Homo sapiens) (UniProt Q15788); experiment: SRC1 coactivator transcriptional activity inhibitors, confirmation, cell-based, luminescence, quadruplicate (AID 588820;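 active = mean inhibition above 46.68%, the untreated control wells mean plus 3 SD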;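 note: 0% = DMSO wells and 100% = gossypol 36 µM treated wells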); conditions: HEK293 GAL4-SRC1 luciferase reporter, at 3.6 µM, hits give high values
# [24] = VP16 transactivation inhibitors, counter-screen for SRC1 inhibitor project, cell-based, luminescence, high throughput (AID 588824; in the data active = inhibition above about 25%); conditions: cell-based VP16 transactivation luciferase luminescence; at 3.6 µM; hits give high values
# (Lyso)-N-acylphosphatidylethanolamine lipase (Mus musculus), sequence (Q8VD66 whole entry, looked up): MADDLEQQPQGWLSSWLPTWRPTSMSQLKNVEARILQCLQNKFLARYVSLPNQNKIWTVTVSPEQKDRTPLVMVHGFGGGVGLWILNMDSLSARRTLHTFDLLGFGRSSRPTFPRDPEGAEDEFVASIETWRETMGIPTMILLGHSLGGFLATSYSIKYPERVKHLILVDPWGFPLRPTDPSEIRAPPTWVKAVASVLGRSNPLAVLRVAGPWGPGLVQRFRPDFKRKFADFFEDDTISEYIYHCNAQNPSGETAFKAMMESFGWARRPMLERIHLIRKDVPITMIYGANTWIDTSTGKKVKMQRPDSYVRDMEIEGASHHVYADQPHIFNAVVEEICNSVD
# Bcl-2-like protein 1 (Homo sapiens), sequence (Q07817 whole entry, looked up): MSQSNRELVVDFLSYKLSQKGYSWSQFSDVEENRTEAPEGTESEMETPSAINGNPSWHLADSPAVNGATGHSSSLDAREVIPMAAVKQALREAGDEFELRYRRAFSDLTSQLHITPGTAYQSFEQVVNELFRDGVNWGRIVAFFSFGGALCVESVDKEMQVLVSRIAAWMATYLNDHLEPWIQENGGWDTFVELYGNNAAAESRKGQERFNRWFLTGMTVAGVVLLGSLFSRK
# Protein phosphatase methylesterase 1 (Homo sapiens), sequence (Q9Y570 whole entry, looked up): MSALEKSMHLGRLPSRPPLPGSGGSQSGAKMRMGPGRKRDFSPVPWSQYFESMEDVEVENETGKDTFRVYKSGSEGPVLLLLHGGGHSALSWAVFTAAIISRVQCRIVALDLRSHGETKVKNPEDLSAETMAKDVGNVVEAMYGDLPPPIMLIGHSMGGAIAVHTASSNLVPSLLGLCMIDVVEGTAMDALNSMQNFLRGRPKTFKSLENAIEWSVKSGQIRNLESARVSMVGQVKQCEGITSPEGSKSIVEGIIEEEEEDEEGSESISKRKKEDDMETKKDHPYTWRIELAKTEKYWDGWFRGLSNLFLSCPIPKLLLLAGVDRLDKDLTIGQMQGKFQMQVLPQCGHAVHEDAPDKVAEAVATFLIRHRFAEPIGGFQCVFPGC
# Induced myeloid leukemia cell differentiation protein Mcl-1 (Homo sapiens), sequence (Q07820 whole entry, looked up): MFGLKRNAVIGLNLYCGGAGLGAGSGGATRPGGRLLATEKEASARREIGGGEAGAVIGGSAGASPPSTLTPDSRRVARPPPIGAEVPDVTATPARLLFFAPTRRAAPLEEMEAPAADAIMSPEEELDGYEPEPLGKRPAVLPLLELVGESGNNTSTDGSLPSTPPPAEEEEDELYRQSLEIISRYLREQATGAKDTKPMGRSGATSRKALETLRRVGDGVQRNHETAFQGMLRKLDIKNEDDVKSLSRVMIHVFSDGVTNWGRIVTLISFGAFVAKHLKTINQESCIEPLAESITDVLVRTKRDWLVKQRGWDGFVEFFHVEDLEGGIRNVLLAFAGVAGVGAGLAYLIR
# Glutathione S-transferase omega-1 (Homo sapiens), sequence (P78417 whole entry, looked up): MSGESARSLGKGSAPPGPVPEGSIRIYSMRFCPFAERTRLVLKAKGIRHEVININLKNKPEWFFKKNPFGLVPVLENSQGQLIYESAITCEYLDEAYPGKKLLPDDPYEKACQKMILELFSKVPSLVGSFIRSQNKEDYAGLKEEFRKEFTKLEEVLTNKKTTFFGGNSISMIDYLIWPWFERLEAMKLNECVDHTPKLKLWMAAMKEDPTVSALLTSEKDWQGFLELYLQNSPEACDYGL
# Protein-arginine deiminase type-4 (Homo sapiens), sequence (Q9UM07 whole entry, looked up): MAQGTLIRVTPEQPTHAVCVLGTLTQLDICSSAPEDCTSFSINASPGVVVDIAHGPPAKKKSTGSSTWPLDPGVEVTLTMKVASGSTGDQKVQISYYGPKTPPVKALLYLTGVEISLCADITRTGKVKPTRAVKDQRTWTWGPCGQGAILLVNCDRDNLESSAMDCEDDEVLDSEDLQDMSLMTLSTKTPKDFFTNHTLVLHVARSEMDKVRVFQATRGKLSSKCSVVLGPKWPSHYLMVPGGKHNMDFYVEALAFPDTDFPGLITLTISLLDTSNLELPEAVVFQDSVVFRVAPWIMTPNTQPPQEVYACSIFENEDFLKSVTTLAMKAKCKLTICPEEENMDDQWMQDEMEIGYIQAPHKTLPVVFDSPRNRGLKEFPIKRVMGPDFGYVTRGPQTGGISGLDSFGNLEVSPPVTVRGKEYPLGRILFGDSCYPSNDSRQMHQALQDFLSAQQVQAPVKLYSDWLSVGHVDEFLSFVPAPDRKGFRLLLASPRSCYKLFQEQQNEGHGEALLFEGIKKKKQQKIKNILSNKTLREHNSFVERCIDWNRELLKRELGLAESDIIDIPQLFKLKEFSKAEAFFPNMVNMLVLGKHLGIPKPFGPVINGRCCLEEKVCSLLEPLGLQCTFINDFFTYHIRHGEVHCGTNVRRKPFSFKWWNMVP
# Platelet-activating factor acetylhydrolase (Homo sapiens), sequence (Q13093 whole entry, looked up): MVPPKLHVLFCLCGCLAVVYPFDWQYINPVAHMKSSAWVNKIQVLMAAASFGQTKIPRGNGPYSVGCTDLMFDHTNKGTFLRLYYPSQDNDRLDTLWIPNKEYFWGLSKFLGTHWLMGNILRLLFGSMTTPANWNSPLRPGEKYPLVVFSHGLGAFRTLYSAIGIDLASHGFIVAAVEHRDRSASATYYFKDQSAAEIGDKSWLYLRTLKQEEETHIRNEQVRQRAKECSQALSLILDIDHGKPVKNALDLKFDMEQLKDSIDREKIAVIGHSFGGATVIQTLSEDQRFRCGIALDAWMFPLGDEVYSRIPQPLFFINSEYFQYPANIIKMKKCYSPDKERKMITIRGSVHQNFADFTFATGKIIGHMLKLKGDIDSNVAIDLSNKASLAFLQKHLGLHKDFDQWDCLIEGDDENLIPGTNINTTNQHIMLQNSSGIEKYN
# Photoreceptor-specific nuclear receptor (Homo sapiens), sequence (Q9Y5X4 whole entry, looked up): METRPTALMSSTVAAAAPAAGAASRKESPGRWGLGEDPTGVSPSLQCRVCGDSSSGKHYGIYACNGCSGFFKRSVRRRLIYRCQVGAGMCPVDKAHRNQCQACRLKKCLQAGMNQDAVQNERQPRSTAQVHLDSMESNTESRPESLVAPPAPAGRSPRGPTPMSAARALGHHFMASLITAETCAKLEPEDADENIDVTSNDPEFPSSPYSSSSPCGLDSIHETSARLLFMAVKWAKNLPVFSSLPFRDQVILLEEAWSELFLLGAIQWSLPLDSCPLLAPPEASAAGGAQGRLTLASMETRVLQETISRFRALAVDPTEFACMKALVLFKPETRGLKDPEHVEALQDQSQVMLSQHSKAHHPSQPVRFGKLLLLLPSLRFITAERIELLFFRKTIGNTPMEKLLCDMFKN
# Toll-like receptor 9 (Homo sapiens), sequence (Q9NR96 whole entry, looked up): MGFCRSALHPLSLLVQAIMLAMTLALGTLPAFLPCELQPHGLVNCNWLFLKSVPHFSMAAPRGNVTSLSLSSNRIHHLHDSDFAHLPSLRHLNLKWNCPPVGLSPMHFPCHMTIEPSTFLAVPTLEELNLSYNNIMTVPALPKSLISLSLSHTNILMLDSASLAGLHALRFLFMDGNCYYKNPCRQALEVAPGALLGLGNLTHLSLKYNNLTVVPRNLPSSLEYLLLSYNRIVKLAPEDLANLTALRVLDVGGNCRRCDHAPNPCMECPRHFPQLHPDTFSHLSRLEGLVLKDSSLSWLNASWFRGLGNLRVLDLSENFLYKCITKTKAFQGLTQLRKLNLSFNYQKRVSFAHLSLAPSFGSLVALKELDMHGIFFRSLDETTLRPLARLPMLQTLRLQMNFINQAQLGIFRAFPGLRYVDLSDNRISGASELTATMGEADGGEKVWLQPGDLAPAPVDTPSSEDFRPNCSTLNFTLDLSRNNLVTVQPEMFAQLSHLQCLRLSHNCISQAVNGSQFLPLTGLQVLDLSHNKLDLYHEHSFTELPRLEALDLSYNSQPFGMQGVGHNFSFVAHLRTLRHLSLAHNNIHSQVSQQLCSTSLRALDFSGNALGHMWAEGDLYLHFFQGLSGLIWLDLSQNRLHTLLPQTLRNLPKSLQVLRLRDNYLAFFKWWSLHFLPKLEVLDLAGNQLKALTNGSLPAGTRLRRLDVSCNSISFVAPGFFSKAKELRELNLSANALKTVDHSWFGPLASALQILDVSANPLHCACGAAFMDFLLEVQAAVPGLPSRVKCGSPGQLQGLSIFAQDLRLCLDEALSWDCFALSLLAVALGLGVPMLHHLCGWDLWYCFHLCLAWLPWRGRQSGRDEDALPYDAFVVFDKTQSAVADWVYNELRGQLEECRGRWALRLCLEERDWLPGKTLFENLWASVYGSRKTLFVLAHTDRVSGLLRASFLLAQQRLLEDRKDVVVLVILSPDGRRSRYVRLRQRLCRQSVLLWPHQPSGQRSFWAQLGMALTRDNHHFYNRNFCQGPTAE
# Oxysterols receptor LXR-beta (Homo sapiens), sequence (P55055 whole entry, looked up, the tested form may be a part): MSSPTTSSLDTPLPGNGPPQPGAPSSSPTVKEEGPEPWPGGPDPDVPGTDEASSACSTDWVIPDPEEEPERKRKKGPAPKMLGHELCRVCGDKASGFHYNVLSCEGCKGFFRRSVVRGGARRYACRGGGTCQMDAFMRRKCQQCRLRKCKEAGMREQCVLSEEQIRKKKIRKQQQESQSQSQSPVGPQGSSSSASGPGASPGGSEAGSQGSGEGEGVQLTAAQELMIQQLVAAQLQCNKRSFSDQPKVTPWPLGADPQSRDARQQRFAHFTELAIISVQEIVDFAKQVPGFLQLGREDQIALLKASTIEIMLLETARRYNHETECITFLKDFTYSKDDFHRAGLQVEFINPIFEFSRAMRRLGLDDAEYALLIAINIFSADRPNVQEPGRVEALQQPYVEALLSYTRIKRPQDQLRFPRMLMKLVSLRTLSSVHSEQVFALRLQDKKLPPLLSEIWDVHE
smiles,measurement,setting,value
CN(NC(=O)c1ccccc1F)c1nc(C(F)(F)F)nc2ccccc12,inhibition,[1],77% (active)
same,inhibition,[2],59.6% (active)
same,inhibition,[3],4.94%
same,inhibition,[4],2.71%
CCCCC(=O)Nc1nc(C)c(-c2csc(Nc3ccc(Cl)cc3)n2)s1,inhibition,[5],8.42%
COc1cccc(C2Nc3cccc4cccc(c34)N2)c1,inhibition,[5],12.6%
COc1ccc(-c2nc(CS(=O)CC(=O)NCc3ccccn3)c(C)o2)cc1 (configuration not stated),inhibition,[5],23.4% (active)
same,inhibition,[6],96.8% (active)
same,inhibition,[7],125% (active)
Oc1ccc(C2Nc3cccc4cccc(c34)N2)cc1,inhibition,[5],14.4%
same,inhibition,[8],12.9%
Cc1cccc2cc3c(N)c(C(=O)N4CCCc5ccccc54)sc3nc12,inhibition,[5],4.65%
same,inhibition,[9],15.4%
same,inhibition,[10],12.7%
same,inhibition,[11],33.7% (active)
C/C(=N\Nc1cccc(C(=O)O)c1)c1ccc2c(c1)Nc1ccccc1S2,inhibition,[5],26.1% (active)
O=C(NC1CC1)c1ccc(-c2ccccc2)cc1,inhibition,[5],-4.72%
COCCNC(=O)Nc1ccc2nc(-c3ccco3)c(-c3ccco3)nc2c1,inhibition,[5],17.4%
same,inhibition,[6],104% (active)
same,inhibition,[7],136% (active)
same,inhibition,[12],64.7% (active)
same,activation (reported as inhibition),[13],-0.99%
same,inhibition,[14],33.1% (active)
same,inhibition,[15],1.02%
same,inhibition,[16],-6.1%
same,inhibition,[3],-14.8%
same,inhibition,[4],41.6% (active)
Cc1ccc(-c2nc3c(cnn3-c3ccccc3)c(=O)o2)cc1,inhibition,[5],16.2%
O=C(CCn1c(SCC(=O)c2ccccc2)nc2ccccc2c1=O)NCc1ccc(F)cc1,inhibition,[5],-13.1%
same,inhibition,[15],-0.06%
COC(=O)CSc1nccc(-c2cccs2)n1,inhibition,[5],-1%
Oc1oc(-c2ccccc2Br)nc1/C=N/c1ccccn1,inhibition,[5],68.7% (active)
Cc1nc(NC(=O)c2cccc(Cl)c2)sc1-c1csc(Nc2cccc(Cl)c2)n1,inhibition,[5],9.74%
Cc1ccc(C2Nc3cccc4cccc(c34)N2)cc1,inhibition,[6],13.9%
same,inhibition,[7],13.8%
COCCn1c(N)c(NCc2ccccc2)c(=O)[nH]c1=O,inhibition,[6],37.1% (active)
same,inhibition,[7],62.8% (active)
Nc1ccc2nn(-c3ccc(Cl)cc3)nc2c1,inhibition,[1],-145%
same,inhibition,[2],4.57%
same,activation,[17],1.78%
same,activation,[18],9.23% (active)
Cc1nnc(NC(=O)/C=C/c2ccco2)s1,inhibition,[6],11.6%
same,inhibition,[7],16.8%
COc1ccc(OC)c(Nc2nc(-c3ccc(O)c(O)c3)cs2)c1,inhibition,[5],-20.9%
same,inhibition,[12],2.96%
same,inhibition,[14],50.8% (active)
COc1ccc(-c2onc3ccc(C(C)=O)cc23)cc1,inhibition,[6],172% (active)
Cc1cccc(-c2nc(Nc3ccc(O)cc3)c3ccccc3n2)c1,inhibition,[5],17.7%
same,inhibition,[8],-0.9%
O=C(NNc1c2ccccc2nc2ccccc12)c1cc2ccccc2cc1O,inhibition,[5],51.3% (active)
same,inhibition,[8],-6.46%
same,inhibition,[19],41% (active)
COc1ccc(C2C=C(c3ccc(Br)cc3)Nc3nc(NS(C)(=O)=O)nn32)cc1 (configuration not stated),inhibition,[6],133% (active)
same,inhibition,[7],167% (active)
Cc1[nH]n(C(N)=S)c(=O)c1N=Nc1ccc(Cl)cc1Cl,inhibition,[5],22.4% (active)
COCCOC(=O)c1sc(=S)n(CCOC)c1N,inhibition,[5],19.6% (active)
same,inhibition,[6],85.4% (active)
same,inhibition,[7],131% (active)
same,inhibition,[8],21.3%
same,inhibition,[3],42.3% (active)
same,inhibition,[4],33.1% (active)
same,inhibition,[19],47.4% (active)
COc1ccc(Nc2cc(Cl)ccc2C(=O)O)cn1,inhibition,[6],38.7% (active)
same,inhibition,[7],53.5% (active)
Cc1ccc(/C=C(\C#N)C(=O)Nc2cccc3ncccc23)o1,inhibition,[6],23.1%
same,inhibition,[7],43.1% (active)
CCCn1c(C2CCCN2c2nc(-c3ccc(C)cc3)cs2)nc2cc(Cl)c(N3CCCCC3)cc21 (configuration not stated),inhibition,[6],4.86%
same,inhibition,[7],15.1%
Brc1ccc(C2=CC(c3ccco3)n3ncnc3N2)cc1 (configuration not stated),inhibition,[6],52.9% (active)
same,inhibition,[7],75.9% (active)
COC/C=C/C1=CC2=CC(=O)C(C)(OC(=O)CCC(=O)OC)C(=O)C2=CO1 (configuration not stated),inhibition,[6],43.5% (active)
same,inhibition,[7],59.1% (active)
O=c1[nH]c(=S)[nH]c2[nH]c(=S)[nH]c12,inhibition,[6],42.2% (active)
same,inhibition,[7],98.7% (active)
Oc1ccc2ccccc2c1N=Nc1nccs1,inhibition,[6],-28.4%
same,inhibition,[7],-52.8%
same,inhibition,[12],24.3%
same,inhibition,[20],52.2% (active)
same,inhibition,[21],45.8% (active)
same,inhibition,[22],46.5% (active)
same,inhibition,[23],29.6%
same,inhibition,[24],55.1% (active)
same,inhibition,[19],64.9% (active)
COc1cc([C@H](Cc2ccccc2)NC(C)=O)oc(=O)c1,inhibition,[6],37.8% (active)
same,inhibition,[7],40.9% (active)
CCCN1CC=C2C(C#N)=C(N)C(C#N)(C#N)C(c3cc(OC)ccc3OC)C2C1 (configuration not stated),inhibition,[6],35.6% (active)
same,inhibition,[7],35.4%
